Measurements from PubChem BioAssay AID686970 (National Center for Advancing Translational Sciences (NCATS), 2013).
Out of some 360,000 compounds screened, about 6,000 (1.7%) were called active. A call without a number means that no potency is given here. Inconclusive results (about 8%) are left out. This is one part of a sample in which actives are shown more often than they occur. Calls follow the shape of the dose curve; as a rule, active = well fitted cell-killing curve with a large enough effect; inconclusive = small, poorly fitted or top-dose-only effect, or effect the other way; inactive = flat fitted curve, though single readings scatter.

experiment: qHTS for induction of synthetic lethality in tumor cells producing 2HG: qHTS for the HT-1080-NT fibrosarcoma cell line; conditions: HT-1080-NT fibrosarcoma viability, CellTiter-Glo ATP luminescence, 48 h; series mostly up to 46.1 µM;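 also: NT is the 2HG producing partner of a matched IDH1 knockdown line; nearly all actives have a fitted effect of over 55% in size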
Method in brief: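 750 cells/well, RPMI + 5% FBS; 2 h settle, compound pin-transfer, 48 h at 37 degrees C. CellTiter-Glo 10 min RT, luminescence. Normalized to DMSO and media-only wells.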
Potency is read from the fitted curve at half-maximal effect.

Structure (SMILES)	Potency
CCN(/N=C/c1ccccc1)c1cc(=O)n(C)c(=O)[nH]1	inactive
CC1(C(=O)NCc2ccccc2)CSCC(=O)N1CCCn1ccnc1 (stereo not drawn)	inactive
O=C(Nc1cnn(Cc2ccc(Cl)cc2)c1)C1CCCC1	inactive
CCc1cc(-c2nnn(CCC3COCCO3)c2CC)ccc1-c1cn(Cc2ccc3ccccc3c2)nn1 (stereo not drawn)	inactive
Cc1ccccc1S(=O)(=O)NC(=O)C1(C)CCN1C(=O)C1(c2ccccc2)CCCC1 (stereo not drawn)	inactive
CC1(C)C2CCC1(C)C(OC(=O)c1ccc(O)cc1)C2 (stereo not drawn)	inactive
O=[N+]([O-])c1ccc(NS(=O)(=O)c2ccccc2)c(Cl)c1	6.51 µM (active)
CCCc1nc2ccccc2n1C(C)C(=O)NC(C)(C)C (stereo not drawn)	inactive
Cc1ccc(NC(=O)COC(=O)CN2CCSC2=O)cc1F	inactive
COC(=O)[C@]12CCCCC=C1N(Cc1ccc3c(c1)OCO3)C(=O)[C@H](CC(=O)N1CCOCC1)C2	inactive
c1ccc(-c2nnc(N3CCOCC3)c3ccccc23)cc1	inactive
CC(C)CCC(=O)Nc1cc(S(=O)(=O)N2CCOCC2)ccc1N1CCCC1	inactive
O=Nc1c(O)cc(O)c2ccccc12	inactive
CN1C[C@@H](CO)O[C@@H](n2cnc3c(N4CCN(CCO)CC4)ncnc32)C1	inactive
Cc1ccc(Cl)cc1-c1ccc(/C=N/n2cnnc2)o1	inactive
CC(C)c1ccc2c(c1)c(SC(C)(C)C)c(CC(C)(C)C(=O)O)n2Cc1ccc(Cl)cc1	13 µM (active)
CC1CCCCN1CCCNC(=O)Cn1ncc2c([nH]c3ccccc32)c1=O (stereo not drawn)	inactive
C[C@@H]1CN([C@@H](C)CO)C(=O)c2cc(Br)cnc2O[C@H]1CN(C)Cc1ccc(-c2ccccc2)cc1	inactive
O=S(=O)(Nc1ccc(O)c2ccccc12)c1ccc(OC(F)(F)F)cc1	23.1 µM (active)
CCc1nc2c(OCc3ccc(F)c(F)c3)cccn2c1N(C)C(=O)c1ccco1	inactive

Structure (SMILES)	Potency
Cc1ccc(S(=O)(=O)N2[C@@H](Cc3ccccc3)CO[C@H]2CC(=O)OCc2ccccc2)cc1	inactive
COc1cccc(CN(C)CC(=O)Nc2ccccc2C(=O)Nc2ccccc2)c1	inactive
CC1=C(C(=O)N2CCOCC2)CC(CC(=O)NCC2CCCCC2)C(=O)N1Cc1ccc(F)cc1 (stereo not drawn)	inactive
Oc1ccc(-c2onc3ccc(Cl)cc23)cc1	inactive
CCn1cc(CN2CCC(n3nccc3NC(=O)CCCc3ccccc3)CC2)c(C)n1	inactive
CCOC(=O)C1CCCN(C(=O)c2cc(-c3cccs3)oc2C)CC1 (stereo not drawn)	inactive
C#CCNc1ccc(C(=O)OCC)cc1	inactive
C[C@@H]1Cn2cnc(C(=O)Nc3ccc(CNC(=O)OC(C)(C)C)cc3)c2C(=O)N1	inactive
C[C@H](CO)N1C[C@H](C)[C@@H](CN(C)C(=O)C2CCCCC2)OCc2cnnn2CCCC1=O	inactive
CC(=O)Nc1cccc(Nc2ccc(C#N)cc2)c1	inactive
Cc1nnc(SC(C)C(=O)c2c[nH]c3ccccc23)n1C1CC1 (stereo not drawn)	inactive
Nc1nc(Nc2ccccc2F)nc(NC2CCCCC2)c1[N+](=O)[O-]	16.4 µM (active)
Cc1ccc(S(=O)(=O)N2CC[C@H]3[C@@H](C2)C(=O)C[C@@H](c2ccccc2)N3S(=O)(=O)c2ccc(C)cc2)cc1	inactive
COc1cc(C(=O)N(C)Cc2cccc(OC)c2OC)ccc1OCC(=O)Nc1cccc(C(F)(F)F)c1	8.2 µM (active)
O=Cc1cn(CCOc2ccc(F)cc2)c2ccccc12	inactive
COc1ccc(CC(N)c2csc(NC(=O)Cc3ccccc3)n2)cc1 (stereo not drawn)	23.1 µM (active)
CC1(Oc2cccc(F)c2)CCN(Cc2ccccc2OC(F)F)C1 (stereo not drawn)	inactive
CCCC(=O)Nc1nc2ccc(NC(=O)c3cccnc3)cc2s1	6.31 µM (active)
CCn1c(=S)[nH]c2sc3c(c2c1=O)CCCCC3	inactive
Cc1cc2oc(=O)cc(CN(C)Cc3ccccc3)c2cc1Cl	inactive

Structure (SMILES)	Potency
COc1ccc(CCNC(=O)/C(C#N)=C2\N=C(NC(=O)c3cccs3)c3ccccc32)cc1	inactive
C/C(=N/Nc1ccc(Cl)cc1)c1cnnc(-c2ccccc2)n1	inactive
CC(=O)c1cc(CN2CCC(C(=O)Nc3cccc(-c4cscn4)c3)CC2)cs1	inactive
COc1ccc(-c2c(C)cc3oc(=O)cc(-c4ccccc4)c3c2C)cc1F	inactive
CCCCOc1ccc(NC(=O)CSCC(=O)OCC)cc1	inactive
CN(NC(=O)c1ccccc1F)c1nc(C(F)(F)F)nc2ccccc12	0.291 µM (active)
CCCNC(=O)C1(C)CCN1C(=O)Cc1ccc(-c2ccccc2)cc1 (stereo not drawn)	inactive
CC1(C(=O)O)CCN1C(=O)/C=C/c1ccccc1 (stereo not drawn)	inactive
CCN(CC)C(=O)C1=C(C)N(Cc2ccc(F)cc2)C(=O)C(CC(=O)NC2CCCC2)C1 (stereo not drawn)	inactive
CC1Cc2[nH][nH]c(=O)c2C(C2CCCC2)O1 (stereo not drawn)	inactive
CCOC(=O)[C@]12CCC=C1N(Cc1cccc3ccccc13)C(=O)[C@H](CC(=O)NCc1cccc(C(F)(F)F)c1)C2	inactive
CCCOc1ccccc1C1CC(=O)Nc2cc3c(cc21)OCO3 (stereo not drawn)	8.2 µM (active)
O=c1[nH][nH]c2c1[C@H](c1ccc(Cl)cc1)O[C@H](CCc1ccccc1)C2	inactive
O=C(NCCc1ccccc1)C1CCN(S(=O)(=O)c2ccc(Br)s2)CC1	inactive
Cc1ccc(CCC(=O)Nc2ncc(Cc3cc(Cl)ccc3Cl)s2)o1	1.16 µM (active)
O=C(NC1CCCC1)C1c2ccccc2OCC(=O)N1Cc1ccccc1 (stereo not drawn)	inactive
CC(OC(=O)c1ccc(NC(=O)CC#N)cc1)C(=O)Nc1ccc(S(=O)(=O)N2CCCC2)cc1 (stereo not drawn)	inactive
Cc1ccc(C(=O)OCC(=O)NC2CCCCCCC2)cc1C	inactive
